The list is not random: actives were taken first. Their share in the collection is about 1.5%.
HUVEC tox TNFa: HUVEC cytotoxicity counter-screen, TNF alpha stimulated | HUVEC TNFalpha-stimulated, Hoechst cell count, imaging | cell count reduction, % at 2 µM | 93,000 tested, 0.17% active | AID 848;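 active = cell count reduction exceeding the screen mean by over 5 SD, scaled to untreated wells per plate, cut at about 78% in these data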;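 also: cells counted after 24 h of TNF alpha exposure following the 1 h pretreatment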
NFkB transloc inh: blocks IL-1B driven NFkB nuclear translocation in HUVEC cells. inhibition, % at 2 µM. 94,000 tested, 0.43% active. HUVEC IL-1B NFkB p65 nuclear translocation imaging. AID 796;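 active = inhibition above about 30% together with a positive call from visual inspection of the well image, limit read from the data; inconclusive = inhibition above a set limit but visual check negative; inactive = inhibition not above a set limit, visual check negative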;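 also: nuclear over cytoplasmic p65 intensity ratio measured by imaging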
VCAM1 TNFa inh: reduces TNF alpha induced VCAM1 expression in HUVEC | HUVEC TNFa-induced VCAM-1 immunofluorescence, high-content imaging | inhibition, % at 2 µM | 95,000 tested, 0.48% active;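 active = inhibition above the batch mean plus 3 SD, with images confirmed as a hit by eye, cut at about 37% in these data; inconclusive = inhibition above that limit but hit not confirmed in images; inactive = inhibition not above that limit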
IL1B NFkB pot: enhances IL-1B driven NFkB nuclear translocation. HUVEC IL-1B NFkB p65 nuclear translocation imaging. activation, % at 2 µM. 94,000 tested, 0.3% active. AID 819;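 active = activation above 40%, about the mean plus 3 SD, also judged a hit on visual image review; inconclusive = activation above 40% but not a hit on visual review; inactive = activation not above 40% and no visual hit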;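 also: percent activation is computed from the nuclear over cytoplasmic p65 intensity ratio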
HUVEC tox IL1B: HUVEC cytotoxicity counter-screen, IL-1B stimulated; HUVEC cell count loss, Hoechst imaging; cell count reduction, % at 2 µM; 94,000 tested, 0.41% active;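 active = cell count reduction more than 3 SD above the screen-wide mean, cut at about 70% in these data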
Large screens that a line does not name were inactive.

COc1ccccc1-c1nc(C#N)c(NCc2ccc(F)cc2)o1	none
Cc1ccccc1OCCN1C(=O)NC2(CCc3ccccc32)C1=O (stereo unspecified)	none
CCOc1cc(C2C(C(=O)c3ccc(C)o3)=C(O)C(=O)N2CCc2ccccc2)ccc1O (stereo unspecified)	NFkB transloc inh 47
O=C(OCn1ncc(Br)c(Br)c1=O)c1ccc(F)cc1	VCAM1 TNFa inh 81
CC(NCc1ccc2c(c1)OCO2)C(=O)NC1CCCc2ccccc21 (stereo unspecified)	HUVEC tox TNFa 95 (no result: VCAM1 TNFa inh)
CCOC(=O)c1ccccc1NS(=O)(=O)c1ccccc1F	none
CC(C)CNc1nc(=S)nc(N(C)C)[nH]1	NFkB transloc inh 37
CCCN(CCC)S(=O)(=O)c1ccc(NS(=O)(=O)c2ccc(F)cc2)cc1	none
Oc1c(/C=N/c2ncn[nH]2)ccc2ccccc12	IL1B NFkB pot 47
OC1C[N+]2(CCCCC2)C1	HUVEC tox IL1B 92
CCOC(=O)CSc1nnc(Cc2ccccc2)n1-c1cccc(Cl)c1	none
O=C(CSc1nnc(CNc2ccc(F)cc2)n1-c1ccccc1)N1CCOCC1	none
CN(C)S(=O)(=O)c1ccc2c(c1)c(=O)c(C(=O)N1CCOCC1)cn2C	NFkB transloc inh 66
COc1ccc(S(=O)(=O)NNC(=O)c2csc(-n3nc(C)cc3C(F)(F)F)n2)cc1OC	IL1B NFkB pot 52.4
Nc1nonc1C(=O)NCCNC(=O)c1cccs1	none
CCOC(=O)c1cnn(-c2nc(-c3ccc(C)cc3)cs2)c1C(F)(F)F	VCAM1 TNFa inh 96.3
CCn1c(SCC(=O)Nc2ccc(C(=O)OC)cc2)nnc1-c1cccs1	VCAM1 TNFa inh 55.4
O=C(c1cccs1)N1CCN(S(=O)(=O)N2CCCCC2)CC1	HUVEC tox IL1B 92.4
CCOCCCNC(=O)CCCOc1ccccc1	none
O=C(c1cc(-c2ccncc2)nc2ccc(Br)cc12)N1CCN(c2ccccn2)CC1	VCAM1 TNFa inh 100 (no result: HUVEC tox TNFa)
O=C(Nn1c(O)c(C=C2N=c3ccccc3=N2)sc1=S)c1ccccc1	HUVEC tox IL1B 88
O=C(COc1ccc(Br)cc1)NCc1ccccn1	IL1B NFkB pot 41
Cc1ccc2nc(C3CCN(S(=O)(=O)c4ccc5ccccc5c4)CC3)[nH]c2c1	none
OC1(c2cccc(C(F)(F)F)c2)CCN(c2ncnc3c2[nH]c2ccc(F)cc23)CC1	VCAM1 TNFa inh 54.2
CCN(CC)c1ccc(C2=NNC(=O)CC2C)cc1[N+](=O)[O-] (stereo unspecified)	VCAM1 TNFa inh 78
O=c1[nH]c2ccccc2n2c(-c3ccncc3)nnc12	none (no result: NFkB transloc inh, IL1B NFkB pot, HUVEC tox IL1B)
COc1ccccc1CN1CC(C(=O)N2CCN(c3ccc(F)cc3)CC2)CC1=O (stereo unspecified)	IL1B NFkB pot 41
CCc1sc(NS(C)(=O)=O)nc1-c1ccccc1	none
COC(=O)c1nn(-c2ccccc2)c(Cl)c1/C=N/OCc1ccc(Cl)cc1Cl	none
COc1ccc(Cn2c(CCCO)nc3ccccc32)cc1OC	HUVEC tox TNFa 81
CCN(CC)C(=O)CN(c1ccc(Cl)cc1)S(=O)(=O)c1ccccc1	HUVEC tox TNFa 100, VCAM1 TNFa inh inconclusive
CCCOc1ccc(CC(=O)NCC2(c3ccccc3)CCOCC2)cc1OC	none
Cc1ccc(-c2noc(CCC(=O)NCCN3CCc4ccccc4C3)n2)cc1	none
CCOC(=O)c1cnn(-c2ncnc3sc(CC)cc23)c1N	none
CC(C)Cc1cc(C(=O)Nc2cc(C(F)(F)F)ccc2Cl)no1	none
COc1ccc(-c2nn(C)c(=O)c3ccccc23)cc1NC(=O)Cn1nc(-c2ccccc2)c2ccccc2c1=O	none
COc1ccc(Cl)cc1NC(=S)NCCc1c[nH]c2ccccc12	none
COc1cccc(OC)c1C(=O)Nc1cccc(C(C)=O)c1	none
O=C1CC(c2ccccc2)CC(O)=C1C=NCc1ccc(Cl)cc1 (stereo unspecified)	none
O=C(NCC(c1cccnc1)N1CCOCC1)c1ccc2c(c1)OCO2 (stereo unspecified)	NFkB transloc inh 35.7
CC1=C(C(=O)Nc2cccnc2)C(c2ccc3c(c2)OCO3)C2=C(CCCC2=O)N1 (stereo unspecified)	none
Cn1nc(-c2ccc(C(=O)NCC3CCCO3)cc2)c2ccccc2c1=O (stereo unspecified)	HUVEC tox IL1B 90
Cc1nc(NCC2CCCO2)c2oc3ccccc3c2n1 (stereo unspecified)	none (no result: HUVEC tox TNFa)
COc1cc(CC(=O)NCCc2ccc(S(N)(=O)=O)cc2)cc(OC)c1OC	none
COc1ccc(Nc2nc(N3CCCC3)nc3ccccc23)c(OC)c1	VCAM1 TNFa inh 94
CCN(CC)C(=O)CN(c1ccc(C)cc1)S(=O)(=O)c1ccc(SC)cc1	none
CN1C(=O)/C(=C\c2ccccc2)Sc2ccc(C(=O)N3CCN(c4ccccn4)CC3)cc21	none
Cc1ccc(C(=O)O/N=C2\CCCc3ccccc32)cc1	none
CCCCOCCCNC(=O)CCCOc1ccccc1	HUVEC tox IL1B 93
CCCn1c(SCC#N)nc2c(c1=O)C1(CCCC1)Cc1ccccc1-2	HUVEC tox IL1B 93
CCC(C)[C@H](NC(=O)Nc1ccc(C(C)=O)cc1)C(=O)OC (stereo partly specified)	none
CC1=C(C(N)=O)C(c2ccccn2)n2nc(-c3ccccc3Cl)nc2N1 (stereo unspecified)	NFkB transloc inh 36
O=C(c1ccc(COc2ccccc2Br)o1)N1CCCCCC1	none
COC(=O)c1ccc(Oc2nc(C)cc(Oc3ccccc3)n2)cc1	HUVEC tox IL1B 90
COc1cc(/C=N/NC(=O)CCc2ccccc2)ccc1O	none
COc1ccc(Cl)cc1NC(=O)CN1CCC(n2nnc3cc(F)ccc32)CC1	NFkB transloc inh 100, HUVEC tox IL1B 92
O=C(CCCCn1c(=O)[nH]c2ccsc2c1=O)NCc1ccc2c(c1)OCO2	NFkB transloc inh 64
Cc1ccc(C(C(=O)NCCc2ccccc2)N(C(=O)c2csnn2)C2CC2)o1 (stereo unspecified)	none
Brc1ccccc1-c1nnc2sc(Cc3ccccc3)nn12	IL1B NFkB pot 59
O=S(=O)(NCCc1ccncc1)c1cc(Br)ccc1F	HUVEC tox IL1B 92
CCSc1nc(C)c(CC)c(C)c1C(N)=O	NFkB transloc inh 34
COc1cc(/C=C(/C#N)C(=O)NCCc2c[nH]c3ccccc23)ccc1OCc1ccccc1F	VCAM1 TNFa inh 37
O=C(c1ccc(COc2ccccc2Br)cc1)N1CCCCC1	IL1B NFkB pot 54
CCCCc1c(C)c(C#N)c2[nH]c3ccccc3n2c1=O	none
CCNc1nc(C)nc2c1oc1ccccc12	HUVEC tox TNFa 92.5
O=C(C1CCC1)N1CCc2cc(S(=O)(=O)Nc3ccc4c(c3)OCCO4)ccc21	VCAM1 TNFa inh 83.0
